Source: PubChem (several laboratories)
V-ATPase pH: regulators of yeast V-ATPase proton transport. response, % at 10 µM. S. cerevisiae, pHLuorin cytosolic pH fluorescence. hit rate 0.37% among 350,000; in the data active means response mostly above about 7.3%, no sharp cut-off; inactive means mostly below about 5.4%; further: actives read high
Rce1 inh: yeast Ras-converting enzyme inhibition; yeast membranes, quenched prenylated peptide cleavage fluorescence; calls only; hit rate 0.27% among 290,000;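 active means fall in fluorescence gain of 50% or more versus controls, with final raw signal at or below 3038400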;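 further: plate controls were neutral control wells for no effect and wells lacking membranes for full effect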
PERK inhibitor: blocks human PERK kinase; inhibition, % at 5.6 µM; CHO PERK-DD fusion, SEAP luminescence translation reporter; Q9NZJ5; hit rate 0.17% among 220,000;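 active means inhibition above the mean inhibition of all tested compounds plus 3 SD, set separately per screening campaign, cut at about 2.9% in these data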;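 further: PERK kinase domain activated by AP20187 dimerizer at 100 nM; 0% = DMSO with dimerizer and 100% = rapamycin at 8.4 µM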
Yeast superoxide: caloric restriction mimetics inhibiting age-related superoxide in yeast | S. cerevisiae aged cells, superoxide DHE fluorescence; active compounds read low | superoxide response (% of plate mean), % at 10 µM | hit rate 0.18% among 330,000 | AID 2690;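 active means superoxide response under a set limit, about three screen SD below normal, cut at about 65% in these data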;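 further: yeast aged for seven days with compound at 30 °C before DHE staining; 100% = average MFI of all compound-treated wells on the plate with controls excluded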
NALP1 yeast inh: inhibitors of NALP1 inflammasome in yeast | S. cerevisiae NALP1/ASC/caspase-1 growth, X-gal OD620, 72 h | inhibition, % at 10 µM | hit rate 0.61% among 280,000 | AID 2071; in the data active means inhibition mostly above about 24%, no sharp cut-off; inactive means mostly below about 32%
NLRP3 yeast inh: blocks the NALP3 inflammasome reconstituted in yeast | hit rate 0.39% among 330,000 | AID 2825 | inhibition, % at 10 µM | Yeast reconstituted NLRP3/ASC/caspase-1, beta-gal luminescence, 24 h;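 active means inhibition of 50% or more; inactive means inhibition below 50%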;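 further: plate controls were induced DMSO wells for no effect and uninduced yeast grown without galactose for full effect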
VATPase regulator: modulates yeast V-ATPase proton transport; shares compounds with V-ATPase pH; S. cerevisiae pHLuorin cytosolic pH; response, % at 10 µM; hit rate 2% among 980; AID 602197; in the data active means response above about 24%;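 further: plate controls were vehicle wells for no effect and positive control wells for full effect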
The depositor's hits bear a star; i = inactive; x = no result shown. Only some compounds are listed: those with a hit (about 1.6% of all), similar ones and a draw of the others.

SMILES	V-ATPase pH	Rce1 inh	PERK inhibitor	Yeast superoxide	NALP1 yeast inh	NLRP3 yeast inh	VATPase regulator
O=C(Cn1ccnc1)c1ccc(Cl)cc1	-2.8	i	x	88.1	12.1	-8.7	x
CCOc1ccccc1-n1c(SCC(=O)N(C(C)C)C(C)C)nnc1-c1cccnc1	18.2*	i	-0.3	101.0	9.8	12.6	-5.1
CC(=O)c1ccc(OCC(O)CN2CC(C)OC(C)C2)cc1 (stereo unspecified)	-5.2	i	0.7	90.5	24.7	14.4	x
CCOC(=O)Cn1c2ccccc2c2nc3ccccc3nc21	-4.3	i	-0.4	98.7	24.5	23.9	-52.8
CCN(CC)c1ccc(N=Cc2ccccc2[N+](=O)[O-])cc1	2.0	i	-0.1	104.2	32.6	35.1	x
Cc1ccc(-c2cc(C(=O)N/N=C/c3c(C)nn(C)c3C)c3ccccc3n2)cc1C	12.1*	i	-2.2	98.0	-7.5	8.8	-6.5
O=C(N/N=C/c1ccccc1)c1[nH]ncc1Br	2.1	i	2.0	93.8	6.4	13.5	x
O=C(NCC(c1cccs1)N1CCOCC1)c1cccc([N+](=O)[O-])c1 (stereo unspecified)	53.1*	i	1.7	102.1	30.3	8.8	-2.5
Cc1cccc(/C(N)=N/OC(=O)Cc2cccs2)c1	8.5*	i	0.3	104.6	5.1	-2.2	-0.4
O=C(c1ccc([N+](=O)[O-])o1)N1CCN(c2nc3c(Cl)cccc3s2)CC1	10.0*	i	x	84.4	x	38.7	22.9*
CCOc1ccc(CCNC(=O)COC(=O)c2ccc(S(C)(=O)=O)cc2)cc1OCC	14.9*	i	x	85.5	x	17.8	-0.2
Cc1ccc2[nH]c(C(=O)N/N=C/c3ccccc3C(=O)O)c(-c3ccccc3)c2c1	0.6	i	x	122.0	23.0	-11.8	x
Cc1ccc(Nc2nnc(C)c3ccccc23)c(C)c1	12.4*	i	x	93.6	x	24.6	9.1
CC(C)CC1C(C#N)=C(N)Oc2n[nH]c(-c3cccs3)c21 (stereo unspecified)	-0.8	i	-0.6	110.0	-14.5	5.2	x
CCOC(=O)N=Nc1c(O)n(Cc2ccccc2)c2ccccc12	2.3	i	0.4	92.1	13.2	-6.0	-2.5
Cc1cc(=O)[nH]n(CCO)c1=O	13.0*	x	0.4	96.1	7.8	4.6	-1.6
O=C(CNC(=O)c1cccc(-n2cccc2)c1)Nc1ccccc1Br	2.4	x	x	x	x	x	x
COc1ccc(C(=O)c2cc([N+](=O)[O-])ccc2N2CCN(C)CC2)cc1	-1.4	i	0.1	109.1	27.3	2.5	x
CCOC(=O)Cn1c(C)cc(=O)c2ccccc21	-0.4	i	1.3	91.6	13.5	6.9	-4.9
COc1ccc(N(CC(=O)N2CCN(c3ccc(Cl)cc3)CC2)S(=O)(=O)c2c(C)n[nH]c2C)cc1	7.4*	i	0.4	99.3	3.6	12.8	-1.4
Cc1ccc(S(=O)(=O)/N=C(/Nc2ccc(O)c(C(=O)O)c2)c2ccccc2)cc1	11.5*	x	x	91.6	x	11.7	-0.7
C[C@@H]1CN([C@H](C)CO)C(=O)CCCn2cc(nn2)CO[C@H]1CN(C)C(=O)Nc1ccc2c(c1)OCCO2	0.3	x	x	x	x	x	x
Cc1cc(C)c2cc(C#N)c(NCCCNC(=O)c3cccnc3)nc2c1	-1.8	x	x	x	x	x	x
O=c1c2ccccc2sn1-c1ccc(Cl)cc1Cl	3.1	x	x	x	x	x	x
Cc1ccc2nc(NC(=O)CN3CCN(c4ccccn4)CC3)sc2c1	-5.1	i	x	96.7	16.0	15.6	x
SMILES	V-ATPase pH	Rce1 inh	PERK inhibitor	Yeast superoxide	NALP1 yeast inh	NLRP3 yeast inh	VATPase regulator
COc1ccc(Cl)cc1NC(=O)c1cccc([N+](=O)[O-])c1O	1.5	x	x	x	x	x	x
COc1ccc(Nc2nc(-c3cccnc3)cs2)c(OC)c1	9.1*	i	x	99.5	16.7	27.5	2.9
CSc1ncnc2c1ncn2CCCNCCc1ccccn1	0.7	x	x	x	x	x	x
O=C(c1ccc(NS(=O)(=O)c2ccc3[nH]c(=O)[nH]c3c2)cc1)N1CCN(c2ccccc2)CC1	-0.1	x	x	95.7	x	0.9	x
O=C(COc1ccccc1)NS(=O)(=O)c1ccccc1	-1.2	x	x	93.2	3.5	22.4	x
CSCCC(NC(=O)c1ccccc1)C(=O)N1CC=C(c2ccccc2)CC1 (stereo unspecified)	9.3*	i	x	93.5	22.0	19.8	-0.2
O[C@@H]1CN(CC2CCCCC2)[C@@H](c2ccc(Cl)cc2)C[C@H]1n1cc(-c2ccc(F)cc2)nn1	-2.7	x	x	x	x	x	x
CCOC(=O)Cc1nc2ccccc2[nH]1	2.9	i	0.3	77.4	11.2	9.4	-5.0
CS(=O)(=O)N(CC(=O)O)c1ccc(C23CC4CC(CC(C4)C2)C3)cc1	-0.8	i	x	99.8	-4.0	1.1	x
Cc1cc(O)c(C(C[N+](=O)[O-])c2ccc(Cl)cc2Cl)c(=O)o1 (stereo unspecified)	1.6	i	0.5	103.5	-8.1	11.9	x
OCCCn1c(-c2ccccc2)csc1=Nc1ccccc1	8.0*	i	0.8	89.2	4.7	35.3	1.9
CC(=O)NCCNS(=O)(=O)c1ccc(C)c([N+](=O)[O-])c1	10.2*	i	2.5	87.1	13.9	-3.4	1.3
O=c1[nH][nH]c(-c2ccccc2O)c1C(C[N+](=O)[O-])c1ccccc1 (stereo unspecified)	-1.7	i	0.7	97.8	x	31.4	x
CC1CN(CC(O)COc2ccc(C(C)C)cc2)CC(C)O1 (stereo unspecified)	8.8*	i	0.3	119.8	7.4	23.4	0.2
c1ccc(CSc2nnc(SCc3ccccn3)s2)nc1	11.1*	i	1.6	94.3	-12.1	-0.5	-0.5
COc1ccc(OC)c(NS(=O)(=O)c2ccc3[nH]c(=O)[nH]c3c2)c1	-4.9	x	x	x	x	x	x
COc1ccc(CN2C(=O)c3ccccc3C2C(=O)NC2CCCC2)c(OC)c1 (stereo unspecified)	9.8*	i	-0.4	90.9	19.8	15.3	0.5
Nc1nonc1-n1nnc(C(=O)N/N=C/c2ccc(OCc3ccccc3F)cc2)c1CNc1ccccc1	0.1	i	x	121.7	11.0	17.2	x
O=C(NCCc1ccccc1)C(=O)N/N=C/c1ccccc1C(F)(F)F	9.6*	i	0.4	103.4	-7.7	1.6	-1.7
CCCC(O)(c1ccc(OC)cc1)C(CN1CCOCC1)c1ccc(Cl)cc1 (stereo unspecified)	11.7*	i	x	91.5	13.6	12.3	2.0
O=C(Nc1ccc(Cl)cc1)Nc1cc(S(=O)(=O)N2CCOCC2)ccc1N1CCCC1	-3.0	i	0.9	84.5	23.2	9.6	x
COC(=O)N/N=C/c1cn(Cc2ccc(Cl)cc2Cl)c2ccccc12	-1.9	i	-1.1	96.9	27.5	18.1	x
NC(=O)c1c(NC(=O)c2ccccc2F)sc2c1CCC2	6.0	x	x	x	x	x	x
O=C1OCC/C1=C1/NCCNC1=O	-1.9	x	x	x	x	x	x
Cc1c(N=Cc2c(O)n(C3CCCCC3)c(=O)[nH]c2=O)c(=O)n(-c2ccccc2)n1C	19.3*	i	-1.2	99.9	4.3	20.4	-30.5
Cc1nnc(SC(C)C(=O)N(C)C2CCCCC2)n1N (stereo unspecified)	7.1*	x	x	112.5	x	10.0	0.0
